Experimental data taken from PubChem BioAssay (NCI).
The panel holds about 83,000 compounds, 20% with a hit somewhere; the sample as a whole holds those more often.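 48-hour exposure, single concentration, 96-well plates; percent growth endpoint where 0 means no net growth. Active: below 10.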 Values without a mark were called inactive. Calls of active or inactive are those of the source.

What was measured:
Experiment in all cases: NCI-60 one-dose screen, 48 h (100 = growth as untreated, 0 = no growth, -100 = all killed)
Details in all cases: 10 µM unless noted
HCT-15 colon = test system: HCT-15 colon
HT29 colon = test system: HT29 colon
SNB-75 CNS = test system: SNB-75 CNS
SNB-19 CNS = test system: SNB-19 CNS
U251 CNS = test system: U251 CNS
PC-3 prostate = test system: PC-3 prostate
SK-MEL-5 melanoma = test system: SK-MEL-5 melanoma
UACC-62 melanoma = test system: UACC-62 melanoma
LOX IMVI melanoma = test system: LOX IMVI melanoma
SK-MEL-28 melanoma = test system: SK-MEL-28 melanoma

Row | SMILES | growth (HCT-15 colon) | growth (HT29 colon) | growth (SNB-75 CNS) | growth (SNB-19 CNS) | growth (U251 CNS) | growth (PC-3 prostate) | growth (SK-MEL-5 melanoma) | growth (UACC-62 melanoma) | growth (LOX IMVI melanoma) | growth (SK-MEL-28 melanoma)
1 | CCOC(=O)C/C(=N\Nc1cc(=O)[nH]c2ccc(C)cc12)C(=O)OCC | 103% | 112% | 94.7% | 97.8% | 103% | 91.4% | 96.8% | 91.1% | 102% | 99.3%
2 | O=C1NC(=O)C(c2coc3cc(Br)ccc23)=C1c1c[nH]c2ccccc12 | 25% | 20.6% | -2.44% (active) | 58% | 29.6% | 67.2% | 80.7% | 35.6% | 44% | 71.5%
3 | CCN(CC)C(=O)CC1=C(C)/C(=C/c2[nH]c(-c3ccc[nH]3)cc2OC)N=C1C | 1.25% (active) | 12.4% | 14.2% | 42.4% | 23.9% | 3.87% (active) | -59.3% (active) | -51.8% (active) | -58.8% (active) | 25.6%
4 | O=C1Nc2ccc(Cl)cc2/C1=C/c1ccc[nH]1 | 34.2% | 107% | 114% | 106% | 100% | 111% | 77.5% | 102% | 95.5% | 129%
5 | Cn1cc(-c2csc(-c3cn(CCCN4CCOCC4)c4ccc(F)cc34)n2)c2cccnc21 | 27.1% | 1.97% (active) | 87.1% | 77.1% | 51.1% | 29.6% | 25.1% | 72.2% | 26.6% | 77.5%
6 | Cc1[nH]n(-c2cccc(Cl)c2)c(=O)c1/C=C1\C=c2ccccc2=CC1=O | 49.9% | 13.5% | -5.52% (active) | 31.4% | -10.7% (active) | 33% | -82.5% (active) | 82.7% | -79.4% (active) | 51.1%
7 | Cn1cc(-c2csc(-c3cn(C)c4ccccc34)n2)c2cnccc21 | -35.9% (active) | 4.26% (active) | 104% | 52.2% | -48.7% (active) | 54.8% | -76.2% (active) | 61.4% | -87.5% (active) | -92.9% (active)
8 | COCCOC(C)C(/C=N/NC(N)=S)=N/NC(N)=S (stereo not given) | 51.8% | 39.5% | 120% | 92.8% | 48.5% | 27.9% | 60.8% | 67.1% | 51.1% | 90.1%
9 | Cc1cc(O)cc(-c2nn(C)cc2-c2cc(N3CCOCC3)nc(-c3cccnc3)n2)c1 | 22.7% | 17.4% | 1.48% (active) | 33.8% | 21.5% | 22.7% | 1.65% (active) | 18.1% | 25.6% | 46.8%
10 | COC(=O)c1ccc2cc(OC)c(OC)cc2c1 | 100% | 90.7% | 97.8% | 99.5% | 95.7% | 92.1% | 108% | 104% | 109% | 102%
11 | CN(C)CCn1c(=O)c2ccccc2n2nc3ccccc3c12 | 84.1% | 78.9% | 93.5% | 78.1% | 88.8% | 99.3% | 87.2% | 72.7% | 56.4% | 116%
12 | Cc1ccc(S(=O)(=O)OCC#CCOS(=O)(=O)c2ccc(C)cc2)cc1 | 72.3% | 50.3% | 5% (active) | 70.1% | 22.6% | 70.4% | 59.4% | 42.4% | -35.8% (active) | 74.9%
13 | O=c1cc(CNc2cc(F)cc(F)c2)c2ccc(I)cc2[nH]1 | 32.1% | 8.99% (active) | -9.56% (active) | 49.8% | 31.8% | 26.7% | 18.5% | 36.7% | 41% | 64%
14 | CCN(CC)CCOc1ccc2ccc(=O)oc2c1 | 104% | 102% | 107% | 98.5% | 101% | 21.3% | 102% | 94.8% | 101% | 99.6%
15 | Fc1ccc2[nH]cc(-c3nc(-c4c[nH]c5c(Cl)nccc45)cs3)c2c1 | -39.6% (active) | 17.5% | 49.9% | 59.9% | 13.8% | 31.5% | 60.4% | 24% | 16.2% | 43.9%
16 | CN(C)CCC(=O)C1CC1 | 106% | 99.3% | 102% | 96% | 102% | 99.2% | 106% | 99.2% | 99% | 107%
17 | COc1ccc(Nc2ncc(I)c(NCCCNC(=O)C3CCC3)n2)cc1 | -18.8% (active) | 12.5% | 39.4% | 24.5% | 2.43% (active) | 23.8% | 23.3% | 22.9% | -11.3% (active) | 43.4%
18 | N[C@@H]1CCC[C@H]1NCCCCN1C(=O)c2cccc3cc([N+](=O)[O-])cc(c23)C1=O | 59.9% | 14.3% | 38.1% | 39.1% | 33.7% | 39% | 62.4% | 66.3% | 14.9% | 85.7%
19 | Nc1nc(C(=O)N/N=C/c2ccc(F)cc2)nn1-c1ccc(S(N)(=O)=O)cc1 | 108% | 98.5% | 83.1% | 95.2% | 98.4% | 107% | 107% | 94.4% | 94.1% | 107%
20 | CCOC(=O)c1c(C)nc2ccccc2c1/C=C/c1ccc(F)cc1 | 68.1% | 75.5% | 86.5% | 76.9% | 75.5% | 67.3% | 16.7% | 49.7% | 74.1% | 101%
21 | O=C(NCc1ccc(Cn2c(=O)sn(-c3ccccc3)c2=O)cc1)OCc1ccc2cccc(O)c2n1 | -30.3% (active) | -52.7% (active) | -22.6% (active) | 44.7% | 9.01% (active) | -68.9% (active) | -84.7% (active) | -61.9% (active) | -95.3% (active) | -62.3% (active)
22 | Clc1ccc(-c2nc(C(Cl)Cl)nc3cc(-c4ccccc4)nn23)cc1 | 8.19% (active) | 5.93% (active) | -13.1% (active) | 25.2% | 7% (active) | 41.2% | 82.2% | 79.8% | 78.5% | 47.9%
23 | C=C1C(=O)O[C@H]2[C@H]1CC/C(CNC(=O)Cc1c[nH]c3ccccc13)=C\CC[C@@]1(C)O[C@@H]21 | 15.6% | 1.86% (active) | 73.9% | 57.5% | 43.9% | 49.9% | 42.1% | -23.5% (active) | -75.3% (active) | -29.9% (active)
24 | COC(=O)/C(CCC=C(C)C)=C1\[C@@H](OC(C)=O)C[C@@]2(C)[C@H]1C/C(=N/O)[C@H]1[C@@]3(C)CC/C(=N\O)[C@@H](C)[C@@H]3CC[C@@]12C | 88.4% | 107% | 86.9% | 88.9% | 91.5% | 70.9% | 98.9% | 93.7% | 78.1% | 111%
25 | CCCCO[C@@H]1C=C2[C@H]3CC(C)(C)C(=O)C[C@]3(C(=O)O[C@@H]3O[C@H](CO[C@@H]4O[C@H](CO)[C@@H](OC5OC(C)C(O)C(O)C5O)[C@H](O)[C@H]4O)[C@@H](O)[C@H](O)[C@H]3O)CC[C@@]2(C)[C@]2(C)CC[C@H]3C(C)(C)C(=O)CC[C@]3(C)[C@@H]12 (stereo not given in full) | 54.5% | 43.2% | 31.3% | 88% | 56.4% | 85.2% | 63.9% | 81.4% | 76.9% | 41.5%
26 | CCCCCCCCCCOC(=O)c1nn(C(C)=O)c2cc(C)c(C)cc12 | 98.8% | 92.1% | 115% | 105% | 93.3% | 73.7% | 99.5% | 93.3% | 87.9% | 109%
